Experimental data published in PubChem BioAssay AID1159580 (chemical genetic matrix, 2015).
Out of some 5,500 compounds screened, about 2,000 (36%) were called active. Inconclusive results (about 18%) are left out. Rule as the data show it: active = normalized growth mostly below about 0.91 (no sharp cut-off); inconclusive = no clear call, values can overlap the other calls; inactive = mostly above about 0.92. Some of the results follow.

Experiment: chemical genetic growth profiling, strain panel (AID 1159580);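 also: tested at 20 µM; growth read once vehicle control cultures reached saturation at 30 °C; 1 = growth at the plate median or of vehicle wells; lower values mean less growth of the strain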
Settings: growth OD
[1] = S. cerevisiae deletion strains, locus YHR030C, strain SLT2, active compounds read low

Measured: normalized growth

CC(C)CC1NC(=O)NC1=O (configuration not stated)
inactive: S. cerevisiae deletion strains, locus YAL013W, strain DEP1, active compounds read low 1.02 | S. cerevisiae deletion strains, locus YBR229C, strain ROT2, active compounds read low 1.01 | S. cerevisiae deletion strains, locus YDL101C, strain DUN1, active compounds read low 1 | S. cerevisiae deletion strains, locus YDL134C, strain PPH21, active compounds read low 1.05 | S. cerevisiae deletion strains, locus YDR150W, strain NUM1, active compounds read low 1.01 | S. cerevisiae deletion strains, locus YEL061C, strain CIN8, active compounds read low 1.02 | S. cerevisiae deletion strains, locus YGR078C, strain PAC10, active compounds read low 1.01 | S. cerevisiae deletion strains, locus YGR229C, strain SMI1, active compounds read low 1.01 | [1] 1.04 | S. cerevisiae deletion strains, locus YHR087W, strain rtc3, active compounds read low 1.02 | S. cerevisiae deletion strains, locus YJR043C, strain POL32, active compounds read low 1.01 | S. cerevisiae deletion strains, locus YJR075W, strain HOC1, active compounds read low 1.02 | S. cerevisiae deletion strains, locus YLR039C, strain RIC1, active compounds read low 1 | S. cerevisiae deletion strains, locus YLR058C, strain SHM2 (second series), active compounds read low 0.998 | S. cerevisiae deletion strains, locus YLR085C, strain ARP6, active compounds read low 1.07 | S. cerevisiae deletion strains, locus YLR262C, strain YPT6, active compounds read low 1 | S. cerevisiae deletion strains, locus YML094W, strain GIM5, active compounds read low 1.03 | S. cerevisiae deletion strains, locus YMR219W, strain ESC1, active compounds read low 1.01 | S. cerevisiae deletion strains, locus YMR263W, strain SAP30, active compounds read low 1.01 | S. cerevisiae deletion strains, locus YMR307W, strain GAS1, active compounds read low 1.02 | S. cerevisiae deletion strains, locus YNL153C, strain GIM3, active compounds read low 1.01 | S. cerevisiae deletion strains, locus YNL298W, strain CLA4 (second series), active compounds read low 0.984 | S. cerevisiae deletion strains, locus YNL322C, strain KRE1, active compounds read low 1.02 | S. cerevisiae deletion strains, locus YNR030W, strain Alg12, active compounds read low 1.02 | S. cerevisiae deletion strains, locus YPL055C, strain LGE1, active compounds read low 1.07 | S. cerevisiae deletion strains, locus YPL241C, strain CIN2, active compounds read low 1.02 | S. cerevisiae deletion strains, locus YPR135W, strain CTF4, active compounds read low 1.13 | S. cerevisiae strains, strain wild type, active compounds read low 1.02

CCCCCC(=O)Cc1cc(O)cc(O)c1C(=O)Oc1cc(CC(=O)CCCCC)c(C(=O)O)c(OC)c1
active: S. cerevisiae deletion strains, locus YAL021C, strain ccr4, active compounds read low 0.892 | S. cerevisiae deletion strains, locus YAL026C, strain drs2, active compounds read low 0.86 | S. cerevisiae deletion strains, locus YBR009C, strain hhf1, active compounds read low 0.881 | S. cerevisiae deletion strains, locus YBR023C, strain chs3, active compounds read low 0.907 | S. cerevisiae deletion strains, locus YBR171W, strain sec66, active compounds read low 0.858 | S. cerevisiae deletion strains, locus YDR137W, strain rgp1, active compounds read low 0.412 | S. cerevisiae deletion strains, locus YDR159W, strain sac3, active compounds read low 0.771 | S. cerevisiae deletion strains, locus YDR335W, strain msn5, active compounds read low 0.894 | S. cerevisiae deletion strains, locus YDR392W, strain spt3, active compounds read low 0.404 | S. cerevisiae deletion strains, locus YER016W, strain bim1, active compounds read low 0.913 | S. cerevisiae deletion strains, locus YER155C, strain BEM2 (second series), active compounds read low 0.639 | S. cerevisiae deletion strains, locus YGL167C, strain pmr1, active compounds read low 0.89 | S. cerevisiae deletion strains, locus YGL173C, strain kem1, active compounds read low 0.851 | S. cerevisiae deletion strains, locus YGL240W, strain doc1, active compounds read low 0.77 | S. cerevisiae deletion strains, locus YGL253W, strain hxk2, active compounds read low 0.855 | S. cerevisiae deletion strains, locus YHR013C, strain ard1, active compounds read low 1.18 [resistant] | S. cerevisiae deletion strains, locus YHR027C, strain rpn1, active compounds read low 0.919 | S. cerevisiae deletion strains, locus YHR142W, strain chs7, active compounds read low 0.818 | S. cerevisiae deletion strains, locus YJL095W, strain BCK1 (second series), active compounds read low 0.694 | S. cerevisiae deletion strains, locus YJL129C, strain trk1, active compounds read low 0.632 | S. cerevisiae deletion strains, locus YJL164C, strain tpk1, active compounds read low 0.899 | S. cerevisiae deletion strains, locus YJL166W, strain qcr8, active compounds read low 0.871 | S. cerevisiae deletion strains, locus YJL187C, strain SWE1, active compounds read low 0.909 | S. cerevisiae deletion strains, locus YKR091W, strain srl3, active compounds read low 0.922 | S. cerevisiae deletion strains, locus YLL041C, strain sdh2, active compounds read low 0.927 | S. cerevisiae deletion strains, locus YLR027C, strain aat2, active compounds read low 0.922 | S. cerevisiae deletion strains, locus YLR221C, strain rsa3, active compounds read low 0.859 | S. cerevisiae deletion strains, locus YLR262C, strain YPT6 (second series), active compounds read low 0.409 | S. cerevisiae deletion strains, locus YLR320W, strain mms22, active compounds read low 0.826 | S. cerevisiae deletion strains, locus YLR342W, strain FKS1, active compounds read low 0.901 | S. cerevisiae deletion strains, locus YML120C, strain ndi1, active compounds read low 0.898 | S. cerevisiae deletion strains, locus YMR058W, strain fet3, active compounds read low 0.883 | S. cerevisiae deletion strains, locus YMR129W, active compounds read low 0.918 | S. cerevisiae deletion strains, locus YMR205C, strain PFK2, active compounds read low 0.783 | S. cerevisiae deletion strains, locus YNL071W, strain lat1, active compounds read low 0.888 | S. cerevisiae deletion strains, locus YOR001W, strain rrp6, active compounds read low 0.882 | S. cerevisiae deletion strains, locus YOR070C, strain gyp1, active compounds read low 0.918 | S. cerevisiae deletion strains, locus YOR265W, strain rbl2, active compounds read low 0.925 | S. cerevisiae deletion strains, locus YOR270C, strain vph1, active compounds read low 0.607 | S. cerevisiae deletion strains, locus YPL051W, strain arl3, active compounds read low 0.853 | S. cerevisiae deletion strains, locus YPL078C, strain atp4, active compounds read low 0.862 | S. cerevisiae deletion strains, locus YPL106C, strain sse1, active compounds read low 0.812 | S. cerevisiae deletion strains, locus YPL240C, strain hsp82, active compounds read low 0.912
inactive: S. cerevisiae deletion strains, locus YAL030W, strain snc1, active compounds read low 0.934 | S. cerevisiae deletion strains, locus YBL061C, strain skt5, active compounds read low 0.925 | S. cerevisiae deletion strains, locus YBR231C, strain swc5, active compounds read low 0.927 | S. cerevisiae deletion strains, locus YBR279W, strain paf1, active compounds read low 0.943 | S. cerevisiae deletion strains, locus YCL011C, strain gbp2, active compounds read low 0.933 | S. cerevisiae deletion strains, locus YCL016C, strain dcc1, active compounds read low 0.943 | S. cerevisiae deletion strains, locus YCL069W, strain vba3, active compounds read low 0.929 | S. cerevisiae deletion strains, locus YCR088W, strain abp1, active compounds read low 0.934 | S. cerevisiae deletion strains, locus YDL005C, strain med2, active compounds read low 0.954 | S. cerevisiae deletion strains, locus YDL040C, strain nat1, active compounds read low 0.939 | S. cerevisiae deletion strains, locus YDR001C, strain nth1, active compounds read low 0.936 | S. cerevisiae deletion strains, locus YDR069C, strain doa4, active compounds read low 0.95 | S. cerevisiae deletion strains, locus YDR195W, strain ref2 0.863 | S. cerevisiae deletion strains, locus YDR297W, strain sur2, active compounds read low 0.927 | S. cerevisiae deletion strains, locus YDR334W, strain swr1, active compounds read low 0.917 | S. cerevisiae deletion strains, locus YEL003W, strain gim4, active compounds read low 0.919 | S. cerevisiae deletion strains, locus YEL037C, strain rad23, active compounds read low 0.941 | S. cerevisiae deletion strains, locus YEL061C, strain CIN8 (second series), active compounds read low 0.946 | S. cerevisiae deletion strains, locus YER015W, strain faa2, active compounds read low 0.947 | S. cerevisiae deletion strains, locus YER111C, strain swi4, active compounds read low 0.941 | S. cerevisiae deletion strains, locus YFR010W, strain ubp6, active compounds read low 0.933 | S. cerevisiae deletion strains, locus YGL227W, strain vid30, active compounds read low 0.937 | [1] 1.01 | S. cerevisiae deletion strains, locus YHR079C, strain IRE1, active compounds read low 0.981 | S. cerevisiae deletion strains, locus YJL092W, strain hpr5, active compounds read low 0.943 | S. cerevisiae deletion strains, locus YJL095W, strain BCK1, active compounds read low 0.99 | S. cerevisiae deletion strains, locus YJL115W, strain asf1, active compounds read low 0.922 | S. cerevisiae deletion strains, locus YJL154C, strain vps35, active compounds read low 0.935 | S. cerevisiae deletion strains, locus YJR066W, strain TOR1, active compounds read low 0.939 | S. cerevisiae deletion strains, locus YKL160W, strain elf1, active compounds read low 0.916 | S. cerevisiae deletion strains, locus YKR026C, strain gcn3, active compounds read low 0.933 | S. cerevisiae deletion strains, locus YLL001W, strain dnm1, active compounds read low 0.941 | S. cerevisiae deletion strains, locus YLL026W, active compounds read low 0.935 | S. cerevisiae deletion strains, locus YLR113W, strain HOG1, active compounds read low 0.983 | S. cerevisiae deletion strains, locus YLR258W, strain gsy2, active compounds read low 0.919 | S. cerevisiae deletion strains, locus YLR357W, strain rsc2, active compounds read low 0.866 | S. cerevisiae deletion strains, locus YLR370C, strain arc18, active compounds read low 0.925 | S. cerevisiae deletion strains, locus YLR384C, strain iki3, active compounds read low 0.945 | S. cerevisiae deletion strains, locus YMR125W, strain sto1, active compounds read low 0.909 | S. cerevisiae deletion strains, locus YMR231W, strain pep5, active compounds read low 0.929 | S. cerevisiae deletion strains, locus YNL183C, strain NPR1, active compounds read low 0.946 | S. cerevisiae deletion strains, locus YNL209W, strain ssb2, active compounds read low 0.948 | S. cerevisiae deletion strains, locus YNL248C, strain rpa49, active compounds read low 0.903 | S. cerevisiae deletion strains, locus YNL322C, strain KRE1 (second series), active compounds read low 0.919 | S. cerevisiae deletion strains, locus YNR049C, strain mso1, active compounds read low 0.95 | S. cerevisiae deletion strains, locus YOR080W, strain dia2, active compounds read low 0.938 | S. cerevisiae deletion strains, locus YOR083W, strain WHI5, active compounds read low 0.898 | S. cerevisiae deletion strains, locus YOR106W, strain vam3, active compounds read low 0.897 | S. cerevisiae deletion strains, locus YOR231W, strain MKK1, active compounds read low 0.994 | S. cerevisiae deletion strains, locus YOR290C, strain snf2, active compounds read low 0.925 | S. cerevisiae deletion strains, locus YPL256C, strain CLN2, active compounds read low 0.989
